A short description of the experiment: activators of LNCaP cell differentiation, retest, confirmation, side scatter shift, flow cytometry (AID 1069).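 Also: LNCaP human prostate cancer cells in low-serum medium with charcoal-stripped FBS; percent of cells with raised granularity gated so DMSO controls show 10%.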 As to conditions: 4 d, stronger effect = higher value. For orientation: A flow cytometer gives signals particle by particle.

Active and inactive are the calls of the source.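 The calls were made as follows: active = high combined rank on largest and smallest cell-count-weighted shift across three tests, rank score above 45, floors 50 and 25 (some results past the limit were not filed as active); inactive = the rest.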

With `Cc1oc(-c2ccccc2F)nc1CN1CCC(C(=O)NCc2cccnc2)CC1`, the side scatter shift by setting is: (at 100 µM) 8.3% (inactive); (side scatter shift, at 10 µM) 3.9%.

Consider `COc1ccc(Cc2nc(-c3ccc(-n4cccc4)cc3)no2)cc1OC`, for which the side scatter shift reads like this: (at 100 µM) 23.5% (inactive); (side scatter shift, at 10 µM) 15.8%.

`CC1=C(n2nnc3ccccc32)C(c2ccccc2)C(C#N)=C(N)O1` (stereo not drawn): the side scatter shift is, setting by setting: (at 100 µM) 26% (inactive); (side scatter shift, at 10 µM) 6.4%.

For `COc1ccccc1NC(=O)c1nc[nH]c1C(=O)Nc1ccccc1OC`, the side scatter shift by setting is: (at 100 µM) 50.5% (inactive); (side scatter shift, at 10 µM) 5.65%.

On to `CCS(=O)(=O)N1CCC(C(=O)NCCCN2CCN(c3ccccc3F)CC2)CC1`, for which the side scatter shift (at 100 µM) was 13.3% (inactive) and the side scatter shift (side scatter shift, at 10 µM) was determined as 12.6%.

Turning to `Cc1cc(NC(=O)CSc2nnc(C3CC3)n2C)no1`, the side scatter shift runs as follows: (at 100 µM) 11.6% (inactive); (side scatter shift, at 10 µM) 9.3%.

With `COC(=O)c1cc2oc3ccccc3c2n1CC(=O)Nc1ccccc1OC`, the side scatter shift reads like this: (at 100 µM) 18.9% (inactive); (side scatter shift, at 10 µM) 8.8%.

For `CCc1ccc(-c2nc(CN3CCC(C(=O)NCc4ccco4)CC3)c(C)o2)cc1`, the side scatter shift was 20% (inactive) (at 100 µM) and 16.5% (side scatter shift, at 10 µM).

As for `O=C(CSc1nc2c(c(=O)n1-c1ccc(F)cc1)SCC2)NCC1CCCO1` (stereo not drawn), the side scatter shift (at 100 µM) was 19.8% (inactive) and the side scatter shift (side scatter shift, at 10 µM) turned out to be 3.9%.

As for `CCN(CC)CCNC(=O)c1cc2c(-c3ccc(Cl)cc3)nn(C)c2s1`, the side scatter shift by setting is: (at 100 µM) 24% (inactive); (side scatter shift, at 10 µM) 64.8%.

For the compound `Cc1ccccc1-c1nc(CN2CCCC(C(=O)NCCCN3CCOCC3)C2)c(C)o1` (stereo not drawn), the side scatter shift (at 100 µM) was 72.4% (active) and the side scatter shift (side scatter shift, at 10 µM) amounted to 12.8%.

Turning to `COCCNC(=O)CC(NS(=O)(=O)c1ccc(NC(C)=O)cc1)C(C)C` (stereo not drawn), the side scatter shift (at 100 µM) was 6.3% (inactive) and the side scatter shift (side scatter shift, at 10 µM) is 9.45%.

For the compound `Cc1nc2nc(C)c(CCC(=O)NCCCN3CCN(c4cccc(Cl)c4)CC3)c(C)n2n1`, the side scatter shift is 27.9% (inactive) (at 100 µM) and 7.4% (side scatter shift, at 10 µM).

For `CCN1C(=O)OC2(CCCCC2)C1(C)O` (stereo not drawn), the side scatter shift is 10.4% (inactive) (at 100 µM) and 12.7% (side scatter shift, at 10 µM).

The record behind these values is PubChem BioAssay AID1069 (NMMLSC, 2008).
